Experimental data from PubChem BioAssay (NCATS).
Inconclusive results are not listed. The source made the active and inactive calls. Calls follow the shape of the dose curve; as a rule, active = well fitted curve in the direction sought with a large enough effect; inconclusive = small, poorly fitted or top-dose-only effect, or another doubt; inactive = no such curve, though single readings can be large; an effect the other way counts as inactive or inconclusive.

Columns and labels:
[1] = Quantitative High-Throughput drug screen in 47 multiple myeloma cell lines against the NCATS MIPE library collection: ARP1_JJKsccF8 cell viability assay (AID 1918928; also: nearly all actives have a fitted effect of over 40% in size)
In short: (§1)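 ATP readout (CellTiter-Glo), 48 h drug incubation, 37 °C/5% CO2, 500 cells per well; normalisation to DMSO (100%) and media-only (0%) controls.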

[2] = Quantitative High-Throughput drug screen in 47 multiple myeloma cell lines against the NCATS MIPE library collection: ARD_JJKsccE7 cell viability assay (AID 1918929)
In short: (§2)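 We plated 500 myeloma cells per well, pinned in MIPE 4.0 compounds, and incubated for 48 hours at 37C. ATP was then quantified with CellTiter-Glo, with DMSO and media-only wells defining 100% and 0%.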

[3] = Quantitative High-Throughput drug screen in 47 multiple myeloma cell lines against the NCATS MIPE library collection: KMM1_JCRB cell viability assay (AID 1918960); also: nearly all actives have a fitted effect of over 30% in size;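 as to viability (% of DMSO): 100% = DMSO-treated cells and 0% = medium-only wells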
In short: as §1

[4] = Quantitative High-Throughput drug screen in 47 multiple myeloma cell lines against the NCATS MIPE library collection: JIM3_ECACC cell viability assay (AID 1918963; also: nearly all actives have a fitted effect of over 35% in size)
In short: (§3)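 Inhibition of cell viability is measured here. Each line was plated at 500 cells per well, treated with MIPE 4.0 drugs, kept 48 hours at 37C, then assayed for ATP content by CellTiter-Glo luminescence.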

[5] = Quantitative High-Throughput drug screen in 47 multiple myeloma cell lines against the NCATS MIPE library collection: JJN3_DSMZ cell viability assay (AID 1918966; also: nearly all actives have a fitted effect of over 50% in size)
In short: as §2

[6] = Quantitative High-Throughput drug screen in 47 multiple myeloma cell lines against the NCATS MIPE library collection: Karpas417_ECACC cell viability assay (AID 1918961); settings: Karpas417 myeloma viability, CellTiter-Glo ATP luminescence, 48 h; viability (% of DMSO): at 45.8 µM (top of the series)
In short: (§4)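 qHTS of the MIPE 4.0 collection: 500 myeloma cells/well, 48 h drug exposure at 37C in 5% CO2, then CellTiter-Glo for 5 min at room temperature before luminescence reading.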

[7] = Quantitative High-Throughput drug screen in 47 multiple myeloma cell lines against the NCATS MIPE library collection: KHM11_PLB cell viability assay (AID 1918962); also: nearly all actives have a fitted effect of over 35% in size
In short: as §3

[8] = Quantitative High-Throughput drug screen in 47 multiple myeloma cell lines against the NCATS MIPE library collection: INA6_PLB cell viability assay (AID 1918965; also: nearly all actives have a fitted effect of over 55% in size)
In short: as §4

[9] = Quantitative High-Throughput drug screen in 47 multiple myeloma cell lines against the NCATS MIPE library collection: Karpas620_DSMZ cell viability assay (AID 1918959); also: nearly all actives have a fitted effect of over 30% in size
In short: as §3

[10] = Quantitative High-Throughput drug screen in 47 multiple myeloma cell lines against the NCATS MIPE library collection: JIM1_ECACC cell viability assay (AID 1918964)
In short: as §2
Potency is read from the fitted curve at half-maximal effect.

| SMILES | Potency [1] | Potency [2] | Potency [3] | Potency [4] | Potency [5] | viability (% of DMSO) [6] | Potency [7] | Potency [8] | Potency [9] | Potency [6] | Potency [10] |
| --- | --- | --- | --- | --- | --- | --- | --- | --- | --- | --- | --- |
| O=C(O)CCC1CCC(c2cc(F)ccc2F)(S(=O)(=O)c2ccc(Cl)cc2)CC1 (stereo not given) | inactive | 14.8 µM (active) | 16.6 µM (active) | inactive | inactive | – | – | – | – | – | – |
| C=C1C(=O)OC(CCCCCCCC)C1C(=O)O (stereo not given) | inactive | inactive | – | – | – | 74% (active) | inactive | 18.7 µM (active) | – | – | – |
| Nc1ncnc2c1ncn2[C@@H]1O[C@@H](CO)[C@H](O)[C@H]1O | inactive | inactive | – | inactive | – | – | – | inactive | inactive | inactive | – |
| O=C1c2ccccc2-[n+]2ccc3c([nH]c4ccccc43)c21 | 2.09 µM (active) | 7.43 µM (active) | 3.72 µM (active) | 0.59 µM (active) | 1.48 µM (active) | – | 2.35 µM (active) | – | – | 8.33 µM (active) | 3.72 µM (active) |
| C=C1C(=O)[C@@]23C(CC[C@@H]1[C@H]2O)[C@@]12CO[C@]3(O)[C@@H](O)[C@@H]1C(C)(C)CC[C@@H]2O (stereo not given in full) | 5.9 µM (active) | 1.48 µM (active) | 2.35 µM (active) | 10.5 µM (active) | 2.09 µM (active) | – | 5.26 µM (active) | 1.18 µM (active) | – | – | – |
| CO[C@H]1C=CC=C(C)C(=O)NC2=CC(=O)C(NCCN(C)C)=C(C[C@@H](C)C[C@H](OC)[C@@H](O)[C@@H](C)C=C(C)[C@@H]1OC(N)=O)C2=O | 0.0118 µM (active) | 0.001 µM (active) | 0.0526 µM (active) | 0.0743 µM (active) | 0.0296 µM (active) | – | 0.0372 µM (active) | – | – | – | 0.0209 µM (active) |
| CCC(CC)[C@H](NC(C)=O)[C@@H]1[C@H](O)[C@@H](C(=O)O)C[C@@H]1N=C(N)N | inactive | inactive | – | inactive | inactive | – | inactive | – | – | – | – |
| c1ccc2c(Cc3c[nH]c4ccccc34)c[nH]c2c1 | 20.9 µM (active) | inactive | – | 10.5 µM (active) | 26.4 µM (active) | – | 4.18 µM (active) | 3.32 µM (active) | 9.35 µM (active) | – | – |
| NS(=O)(=O)c1ccc(NC2=CC(=O)c3ccccc3C2=O)cc1 | 2.64 µM (active) | 2.64 µM (active) | – | 18.7 µM (active) | – | – | – | – | 1.66 µM (active) | – | – |
| CC(C)(C(=O)NCC(F)(F)C(F)(F)F)C(=O)N[C@@H]1C(=O)Nc2ccccc2-c2ccccc21 | inactive | – | 18.7 µM (active) | – | – | – | – | – | 2.35 µM (active) | – | – |
| CN(C)CCC=C1c2ccccc2COc2ccc(CC(=O)O)cc21 | inactive | inactive | – | inactive | – | – | – | – | inactive | – | – |
| Cc1c(O)cccc1C(=O)N[C@@H](CSc1ccccc1)[C@H](O)CN1C[C@H]2CCCC[C@@H]2C[C@@H]1C(=O)NC(C)(C)C | 23.5 µM (active) | 16.6 µM (active) | 18.7 µM (active) | 20.9 µM (active) | 18.7 µM (active) | – | 18.7 µM (active) | 23.5 µM (active) | – | 14.8 µM (active) | 9.35 µM (active) |
| O=C(O)c1cc(O)c2c(c1)C(=O)c1cccc(O)c1C2=O | 34 µM (active) | inactive | – | inactive | – | – | – | – | – | – | – |
| COCCOC(=O)C1=C(C)NC2=C(C(=O)CC(c3ccccc3OC)C2)C1c1cccc(O)c1 (stereo not given) | 10.5 µM (active) | 1.66 µM (active) | – | 20.9 µM (active) | – | – | 11.8 µM (active) | 1.66 µM (active) | – | – | 9.35 µM (active) |
| O=C(O)C(O)Cc1ccc(O)c(O)c1 (stereo not given) | 23.5 µM (active) | inactive | – | inactive | 23.5 µM (active) | – | – | – | inactive | – | – |
| Cc1ccc(C(C)(O)c2nc3ccccc3s2)c(C)c1 (stereo not given) | inactive | inactive | inactive | inactive | inactive | – | – | inactive | – | inactive | – |
| NC[C@@H]1O[C@@H](O[C@H]2[C@@H](O)[C@H](O[C@@H]3[C@@H](O)[C@@H](N)C[C@H](N)[C@H]3O[C@H]3O[C@H](CN)[C@@H](O)[C@@H](O)[C@H]3N)O[C@H]2CO)[C@H](N)[C@@H](O)[C@@H]1O | inactive | inactive | inactive | inactive | inactive | – | inactive | inactive | – | – | inactive |
| O=c1cc(CN2CCOCC2)occ1OCCCCCSc1ccnc2cc(C(F)(F)F)ccc12 | 20.9 µM (active) | 20.9 µM (active) | 13.2 µM (active) | 4.69 µM (active) | 7.43 µM (active) | – | – | – | – | – | – |
| O=C(NC1CCOCC1)c1ccc(-c2cc(-c3cn[nH]c3-c3ccccn3)ccn2)cc1 | inactive | 0.0296 µM (active) | – | inactive | inactive | – | – | inactive | inactive | – | – |
